# Experimental data taken from PubChem BioAssay (NCI).
# This is part of a sample that, as a whole, favours compounds with a hit. Of some 83,000 tested, about 20% had one in any assay.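 Interpretation: 100, growth as untreated; towards 0, rising growth inhibition; 0, no net growth; 0 to -100, cell death. Compounds scoring below 10 were considered active.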 A number with no mark means an inactive call. The source made the active and inactive calls.
# System: HL-60(TB) leukemia
# Experiment: NCI-60 one-dose screen, 48 h (100 = growth as untreated, 0 = no growth, -100 = all killed)
# Settings: 10 µM unless noted
row,Compound,growth
1,O=c1c2c(=NCCN3CCCC3)cc3c(=O)n(CCCN4CCOCC4)c(=O)c4ccc(c(O)n1CCCN1CCOCC1)c2c4-3,-34.7% (active)
2,Brc1ccc(SCN(CSc2ccc(Br)cc2)Cc2ccccc2)cc1,40.3%
3,C/C(=N\NC(=S)N1CCCC1)c1ccccn1,-13.4% (active)
4,Brc1cccc(-n2ncc3c(Nc4ccc(-c5nnc(-c6ccccc6)o5)cc4)ncnc32)c1,122%
5,C[N+](C)(C)CCCCCCCCCC[N+](C)(C)C,96.5%
6,NC(=O)c1cccc([C@@H]2O[C@H](CO)[C@@H](O)[C@H]2O)c1,39.5%
7,COc1cc(/C=C2\C(=O)N(CCCCn3c4ccccc4c(=O)c4ccccc43)c3ccccc32)cc(OC)c1O,53.5%
8,CCOC(=O)c1ccoc1,118%
9,CCC1=C(c2ccc(OC)cc2)C(C)Oc2cc(OC(C)=O)ccc21 (stereo unspecified),56.7%
10,CNC(=O)c1cc(Oc2ccc3nc(NC(=O)Nc4ccc(Cl)c(C(F)(F)F)c4)sc3c2)ccn1,97.2%
11,CCC/C(=N/NC(N)=O)c1ccco1,76.8%
12,CCCCc1ccc2nc(NC(=O)OC)[nH]c2c1,-65.6% (active)
13,N#Cc1c(-c2ccccc2)nc(SCC(O)CN2CCOCC2)nc1N1CCOCC1 (stereo unspecified),72.2%
14,CN(C)c1ccc2c(c1)OC(N)=C(C#N)C2c1ccc2c(c1)CCO2 (stereo unspecified),-1.56% (active)
15,O=C1OC(c2ccccc2)=N/C1=C\c1ccc([N+](=O)[O-])cc1,119%
16,CCc1nn(Cc2ccccc2)c2nc(C)c(CCc3ccccc3)c(Cl)c12,82.7%
17,O=C(OCc1nc2nc(Cl)nc(N3CCOCC3)c2[nH]1)n1ccnc1,-30.1% (active)
18,Cc1ccc(S(=O)(=O)Nc2ccccc2)cc1N,96%
19,CC1(C)OC(=O)C(=Cc2ccccc2Br)C(=O)O1,98.5%
20,Nc1[nH]c(=S)nc2oc(-c3ccccc3)c(-c3ccccc3)c12,90.5%
21,O=C(/C=C/c1sc(Cl)nc1Cl)c1ccccc1,42.2%

row,Compound,growth
1,COc1ccc(C2CC(=O)c3c(nc4ccc(Cl)cc4c3N)C2)cc1 (stereo unspecified),99.1%
2,N#Cc1ncc(-c2ccc(C(F)(F)F)cc2)c(NC2CCCCCC2)n1,6.7% (active)
3,CCCCCCCCCCCCCCCCCC1=NCCN1C(=O)OCCO,35.5%
4,O=C(OCc1ccc2c(Cl)cc(Cl)c(O)c2n1)N1CCNCC1,64.5%
5,COc1ccc(/C=C/C(c2cc(OC)c(OC)c(OC)c2)n2cncn2)cc1O (stereo unspecified),-36.3% (active)
6,COc1cc2c(cc1-c1c(C)noc1C)ncc1nc(-c3ccccn3)n([C@H](C)COC(F)F)c12,33.6%
7,OCCNc1nc(NCCO)nc(Nc2ccc(C3=NN(c4cc(Cl)cc(Cl)c4)C(c4ccccc4)C3)cc2)n1 (stereo unspecified),61.7%
8,Oc1ccc(/C=N/NC(=S)Nc2ccccc2)nc1,-8.79% (active)
9,COc1ccc2c(c1)c(-c1nonc1-c1cn(C)c3ccccc13)cn2C,2.88% (active)
10,FC(F)(F)c1cc(Nc2ccc3c(OCCCN4CCOCC4)cccc3n2)ccc1Cl,63.3%
11,CN(CCCNC(=O)CCOCCOCCOCCNC(=O)Cc1ccc2ccc3cccc4ccc1c2c34)CCCNc1cc(-c2ccc3ccccc3c2)nc2ccccc12,-77.6% (active)
12,COc1cc(/C=N/NC(=O)c2ccc(C)nc2)cc(OC)c1OC,56%
13,CN(C)C(=S)NN=C(c1ccccn1)c1ccccn1,-27.5% (active)
14,Oc1cccc(-c2nc(N3CCOCC3)c3c4c(sc3n2)CCCC4)c1,74.7%
15,CC(C)(C)OC(=O)N1CCc2c(sc3ncnc(N/N=C/c4ccc(Br)cc4)c23)C1,83.1%
16,COc1cc(/C=C2\CCC/C(=C\c3cc(CN4CCCCC4)c(O)c(OC)c3)C2=O)cc(CN2CCCCC2)c1O,92.7%
17,Cc1cc(=O)oc2cc(O)cc(O)c12,109%
18,COc1cc2c(cc1-c1c(C)noc1C)ncc1nc(C3CC3)n([C@H](C)COC(F)F)c12,31%
19,COc1ccc(Cl)cc1Nc1nc(C(F)(F)F)ccc1C(=O)N/N=C/c1ccc(Cl)cc1,9.34% (active)
20,N#Cc1c(-c2ccccc2)[nH]c2ncc(-c3ccccc3)n2c1=O,97.1%
